Bioassay records from PubChem.
PLK1 PBD block: PLK1 (human) polo-box domain binding inhibition; P53350; Plk1 PBD binding of FITC phosphopeptide, fluorescence polarization; Potency, µM, for the others: max response, negative = inhibition, hits mostly inhibitors; 360,000 tested, 2.8% active; note: series mostly up to about 57 µM; % is set by controls: 0 for no effect and ±100 for the full control effect; nearly all actives have a fitted effect of over 65% in size
JMJD2A Tudor inh: blocks the human JMJD2A Tudor domain | O75164 | AlphaScreen JMJD2A-Tudor / H3K4me3 peptide binding | Potency, µM (series often up to 114 µM), inactives show at the top dose activity change, negative = inhibition, usual class: inhibitors | 390,000 tested, 4.4% active; note: % is set by controls: 0 for no effect and ±100 for the full control effect; nearly all actives have a fitted effect of over 50% in size
L3MBTL1 block: L3MBTL1 (human) inhibition; Q9Y468; 230,000 tested, 0.66% active; Potency, µM (doses to about 57.1 µM), for inactives: at the highest dose activity, negative = inhibition, hits mostly inhibitors; AlphaScreen L3MBTL1–H3K9me1 peptide binding; note: % is set by controls: 0 for no effect and ±100 for the full control effect; nearly all actives have a fitted effect of over 60% in size
Target sequence (Q9Y468 whole entry, looked up): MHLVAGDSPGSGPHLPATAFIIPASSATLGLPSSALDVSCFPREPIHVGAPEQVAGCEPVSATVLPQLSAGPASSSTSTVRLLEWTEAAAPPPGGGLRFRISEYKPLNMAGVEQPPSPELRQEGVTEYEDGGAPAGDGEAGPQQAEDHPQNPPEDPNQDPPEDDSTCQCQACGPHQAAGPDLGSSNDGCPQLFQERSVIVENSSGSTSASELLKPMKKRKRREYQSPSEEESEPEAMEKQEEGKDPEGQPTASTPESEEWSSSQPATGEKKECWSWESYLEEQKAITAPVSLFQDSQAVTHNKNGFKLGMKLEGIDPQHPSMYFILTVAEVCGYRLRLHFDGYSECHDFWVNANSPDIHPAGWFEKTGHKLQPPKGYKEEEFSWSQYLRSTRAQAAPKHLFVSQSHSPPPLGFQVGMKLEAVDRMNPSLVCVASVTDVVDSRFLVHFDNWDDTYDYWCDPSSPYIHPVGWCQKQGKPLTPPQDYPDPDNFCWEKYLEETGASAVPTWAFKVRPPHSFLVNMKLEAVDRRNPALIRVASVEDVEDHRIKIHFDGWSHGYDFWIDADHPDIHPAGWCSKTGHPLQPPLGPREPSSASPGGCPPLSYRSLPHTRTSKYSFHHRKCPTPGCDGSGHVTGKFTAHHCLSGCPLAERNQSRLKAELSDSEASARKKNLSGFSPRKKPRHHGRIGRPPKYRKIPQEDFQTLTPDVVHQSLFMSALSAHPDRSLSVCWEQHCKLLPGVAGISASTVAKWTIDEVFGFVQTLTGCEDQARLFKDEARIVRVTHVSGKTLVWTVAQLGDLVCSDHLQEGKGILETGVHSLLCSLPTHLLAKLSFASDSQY
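L3MBTL1 (50 nM) pre-complexed 30 min with biotinylated H3(1-15)K9me1 peptide (75 nM), then compounds added for 30 min at room temperature; AlphaScreen streptavidin donor/nickel chelate acceptor beads (10 ug/mL final) read after 30 min dark incubation.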
BAZ2B inh: blocks human BAZ2B; 360,000 tested, 4.4% active; Potency, µM (highest dose often 114 µM), for inactives: top-dose activity change, negative = inhibition, hits mostly inhibitors; AID 504333; AlphaScreen BAZ2B-H3K14Ac peptide displacement; Q9UIF8; note: % is set by controls: 0 for no effect and ±100 for the full control effect; nearly all actives have a fitted effect of over 60% in size
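AlphaScreen luminescence quantifies BAZ2B engagement of H3K14Ac peptide; the protein and biotinylated peptide are both at 50 nM final, buffer PBS pH 7.4 with 0.01% Tween-20, all steps at room temperature.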
HP1b binding inh: blocks HP1-beta chromodomain binding to methylated histone tails. AlphaScreen HP1-beta / biotin-H3K9me3 peptide binding. AID 540317. 390,000 tested, 0.56% active. P83916. Potency, µM (titrated, usually from 114 µM), inactives show top-dose activity change, negative = inhibition, actives largely listed as inhibitors; note: nearly all actives have a fitted effect of over 70% in size
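Compound inhibition of the preformed complex between 50 nM HP1-beta and 50 nM biotinylated H3K9me3 peptide was read by AlphaScreen. Buffer was PBS pH 7.4 with 0.01% Tween-20. Incubations ran 30 min at room temperature, with 10 ug/mL donor/acceptor beads.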
VDR inhibitor: vitamin D3 receptor (human) inhibition. P11473. VDR-SRC2-3 peptide fluorescence polarization, 2 h. Potency, µM, without a hit: max response, negative = inhibition, actives largely listed as inhibitors. 400,000 tested, 0.93% active. AID 504847; note: % is set by controls: 0 for no effect and ±100 for the full control effect
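VDR–SRC2-3 interaction, FP format. Cmpds 23 nl via pintool, brief spin, 2 h ambient incubation.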
Active calls of the source: *; ? = inconclusive; · = no result shown; [ ] = remark or other dose. A selection: hits, their analogues and other compounds. The true share with any hit is near 6.9%. Calls come from the whole dose curve; as a rule, active = well fitted curve in the direction sought with a large enough effect; inconclusive = small, poorly fitted or top-dose-only effect, or another doubt; inactive = no such curve, though single readings can be large; an effect the other way counts as inactive or inconclusive. Potency is the fitted concentration of half-maximal effect.

SMILES	PLK1 PBD block	JMJD2A Tudor inh	L3MBTL1 block	BAZ2B inh	HP1b binding inh	VDR inhibitor
CCN(C(=O)c1cc2c(=O)oc3ccc(C)cc3c2s1)c1ccccc1F	·	13%	·	1%	56%	-5%
Cc1ccc(OCc2nnc(SCC(=O)O)n2N)cc1	1%	-15%	-1%	?	28%	0%
CCCc1cc(=O)oc2cc(OCC(=O)Nc3ccc(S(N)(=O)=O)cc3)ccc12	?	-33%	·	45µM*	-1%[57 µM]	-10%
Cc1cc(Cl)cc2sc(=S)[nH]c12	13µM*	-18%	·	·	-11%[57 µM]	?
Cc1cc(-c2ccccc2)nc(N(C)NC(=O)c2cccc(C(F)(F)F)c2)c1S(C)(=O)=O	30µM*	-8%[11.4 µM]	·	?	-4%	-10%
CC1=C(C(N)=O)C(c2cccs2)NC(=S)N1 (stereo unspecified)	27µM*	-25%	59%	1%	-7%	?
CN(C(=O)CSc1ccc2c(c1)OCCO2)c1ccccc1	?	-7%	-8%	·	51%	-16%
CCc1ccc(C2c3c(oc4ccc(F)cc4c3=O)C(=O)N2CCc2ccc(OC)cc2)cc1 (stereo unspecified)	·	-11%	·	-2%	19%	-8%
O=C(C(Cl)Cl)N1CCN(Cc2ccc3c(c2)OCO3)CC1	1%	-1%	-8%	7%[0.457 µM]	37%	-6%
Cn1ncc(Cl)c1C(=O)Nc1nc2ccc(Cl)cc2s1	17µM*	-10%	9%	-4%	-16%	-19%
CN(C)c1ncc2nc(-c3cccs3)c(=O)n(CCC#N)c2n1	·	·	·	·	·	5%
CN(C)c1ccc(-n2c(CCC(=O)O)ccc2-c2ccccc2)cc1	·	50µM*	·	28µM*	?	?
COc1ccc(CCNCC(=O)Nc2ccc(C)c(Br)c2)cc1OC	-7%	50µM*	0%	?	?	1%
CSC1=NC(C)(C)C=C(/C=C/c2ccc(Cl)cc2Cl)N1	?	?	-7%	?	?	?
O=c1c(C(c2ccc(O)cc2)c2c(O)nc3n(c2=O)CCS3)c(O)nc2n1CCS2	6µM*	45µM*	3%	?	8%	?
CCCC[C@@H]1CNC(=O)C(=O)N1CCCCC1CCCCC1	-16%	·	·	·	·	·
O=c1[nH]c(-c2ccc(F)cc2)nc2c1sc(=S)n2-c1ccccc1	?	?	7%	50µM*	18%	6%
Cc1cccn2c(=O)cc(CSc3nnc(NC(=O)COc4ccc(F)cc4)s3)nc12	·	-3%	·	-1%	25%[57 µM]	4%
COc1ccccc1/C=C/CN1CCOCC1	-9%	3.2µM*	-4%	?	-52%	19%
Cc1[nH]c(=S)c(C#N)c(C)c1Cc1ccccc1	0%	?	-3%	-11%	13%	?
COc1ccc2c(c1)C(=O)[C@@H](O)[C@H](c1ccc(OC)c(Br)c1)O2	-3%	2%	2%	89µM*	66%	7%
Cc1ccn2cc(CCNC(=O)COc3ccccc3)nc2c1	12µM*	-12%[11.4 µM]	-4%	-9%	-7%	?
Cc1ccc(N/N=C(\C#N)C(=O)c2ccsc2)cc1	-16%	35µM*	-4%	?	-17%	-7%
COc1cc(NCCCCCCCN)c2ncccc2c1	-7%	?	-4%	?	-25%	-7%
CCc1nn(Cc2c(C)cc(C)cc2C)c(=O)c2cc3cc(C)ccc3n12	·	-6%	·	3%	19%	7%
SMILES	PLK1 PBD block	JMJD2A Tudor inh	L3MBTL1 block	BAZ2B inh	HP1b binding inh	VDR inhibitor
CCOC(=O)[C@H]1[C@H]2COc3ccc(Br)cc3[C@@H]2N2C(=O)CN(Cc3ccco3)C(=O)[C@@]12C	-2%	?	-4%	50µM*	9%	-15%
CCCCOc1cccc(C(=O)N(Cc2sccc2C)C2CCS(=O)(=O)C2)c1 (stereo unspecified)	·	-12%	·	-2%	37%	3%
Cc1nn(Cc2ccccc2)c(C)c1N	-15%	?	-11%	-35%	-4%	-12%
Cc1ccc(Cn2ncn(-c3ccccc3)c2=O)cc1	-3%	2%[57.1 µM]	4%	1%	49%	-4%
CCC(OC(=O)CN1C(=O)C(=O)c2ccccc21)C(=O)Nc1ccccc1OC (stereo unspecified)	-20%	-13%	·	-7%	15%	-20%
O=c1[nH]c2c(s1)C=Nc1ccccc1N2	13µM*	-19%	-4%	0%	-19%	4%
C#CCOc1ccc(/C=C2\SC(=S)N(Cc3cccnc3)C2=O)cc1	-5%	-11%	-19%	-9%	15%	3%
Cc1ccccc1S(=O)(=O)N1C(c2ccc(Cl)cc2)CC=C(C(=O)O)C1c1cccc(Cl)c1 (stereo unspecified)	27µM*	·	·	·	·	·
CC(C)(C)c1cc[n+](/C(C(=S)Nc2ccccc2F)=C(/[O-])c2ccc3c(c2)OCCO3)cc1	-29%	?	·	35µM*	-21%	-23%
C=CCOC(=O)NC(c1ccc(F)c(F)c1)C(C(=O)CCl)C(=O)OC (stereo unspecified)	·	·	·	·	·	45µM*
CN(C=[N+](C)C)c1cccc2c1C(=O)c1ccccc1C2=O	-22%	45µM*	?	18µM*	16µM*	13%
Nc1cc2c(cc1C(=O)c1ccccc1)OCCO2	0%	?	-22%	40µM*	-34%	11%
CCC(C)NCCOc1cccc(Br)c1 (stereo unspecified)	-4%	4.5µM*	4%	-26%	?	-24%
O=[N+]([O-])c1ccccc1/C=C/C=N/Nc1nc(N2CCCCC2)nc(N2CCCCC2)n1	27µM*	?	-13%	?	?	?
CCOC(=O)C1CCN(C(=O)Nc2cc(Cl)cc(Cl)c2)CC1	-3%	2%	·	16%	65%	9%
Cc1ccc(NC(=O)C(c2ccccc2)c2ccccc2)c(O)c1	-4%	-29%	·	-15%	11%	-1%
CCOc1ccc(CC(=O)Nc2c(C(=O)c3ccc(F)cc3)oc3ccc(Cl)cc23)cc1OCC	·	-4%	·	-17%	37%	-17%
